In the library only some 11% were active in any assay of this set; here they are far more common.
NPR1 antag: human Npr1 receptor antagonism; P16066; HEK293 hNpr1 GloSensor cGMP, ANP-stimulated luminescence; Potency, µM (doses to about 46.3 µM), inactives show top-dose activity change, negative = inhibition, most hits filed as inhibitors; actives 1.6% (n = 76,000); AID 1347048; calls by dose curve; further: nearly all actives have a fitted effect of over 60% in size
Target sequence (P16066 whole entry, looked up): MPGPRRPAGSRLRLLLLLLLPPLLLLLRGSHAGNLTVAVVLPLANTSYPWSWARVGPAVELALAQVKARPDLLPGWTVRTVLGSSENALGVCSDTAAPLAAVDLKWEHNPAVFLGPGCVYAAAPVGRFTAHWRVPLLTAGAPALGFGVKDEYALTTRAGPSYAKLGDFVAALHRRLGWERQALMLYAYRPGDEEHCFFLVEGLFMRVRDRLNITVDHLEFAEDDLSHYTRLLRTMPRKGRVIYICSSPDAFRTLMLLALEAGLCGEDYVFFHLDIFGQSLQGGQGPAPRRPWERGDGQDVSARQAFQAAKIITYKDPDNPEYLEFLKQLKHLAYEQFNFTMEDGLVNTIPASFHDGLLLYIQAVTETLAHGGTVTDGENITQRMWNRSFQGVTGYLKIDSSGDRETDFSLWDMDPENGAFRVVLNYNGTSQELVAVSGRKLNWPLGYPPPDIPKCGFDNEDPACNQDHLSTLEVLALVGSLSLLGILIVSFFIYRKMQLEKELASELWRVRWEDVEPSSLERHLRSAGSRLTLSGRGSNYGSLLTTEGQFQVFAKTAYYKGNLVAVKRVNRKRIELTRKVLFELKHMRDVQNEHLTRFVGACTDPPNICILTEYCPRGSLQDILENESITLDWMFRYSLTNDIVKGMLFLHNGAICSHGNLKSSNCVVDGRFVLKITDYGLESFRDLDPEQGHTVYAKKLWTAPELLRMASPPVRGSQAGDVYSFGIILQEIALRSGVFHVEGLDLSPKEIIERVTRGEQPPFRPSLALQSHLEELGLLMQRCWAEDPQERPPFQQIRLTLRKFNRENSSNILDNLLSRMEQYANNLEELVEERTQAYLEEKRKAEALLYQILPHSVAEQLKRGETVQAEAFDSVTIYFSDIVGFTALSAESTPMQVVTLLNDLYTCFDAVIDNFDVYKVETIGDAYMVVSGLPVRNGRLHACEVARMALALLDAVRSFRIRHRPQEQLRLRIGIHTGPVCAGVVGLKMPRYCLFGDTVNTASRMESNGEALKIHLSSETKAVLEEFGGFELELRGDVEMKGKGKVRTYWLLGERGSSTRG
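Compound pre-incubated 30 min at room temperature on GloSensor-loaded HEK293 cells stably carrying hNpr1 and the pGS-40F cGMP biosensor. Stimulation uses hNppA at 0.1 nM final; luminescence is taken at baseline and 20 min post-agonist.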
3T3 cytotox: NIH 3T3 cell cytotoxicity | actives 4.3% (n = 94,000) | AID 1345082 | NIH 3T3 viability, CellTiter-Glo ATP luminescence, 48-72 h | Potency, µM (series often up to 96.7 µM), for the others: top-dose activity change, negative = cytotoxicity, usual class: inhibitors; further: nearly all actives have a fitted effect of over 55% in size
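Viability of NIH 3T3 cells after 48 or 72 hr compound treatment at 37 °C was assessed by CellTiter-Glo, with luminescence imaged following a 10 min room-temperature step.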
HEK293 tox: kills HEK 293 cells; HEK 293 viability, ATP luminescence (CellTiter-Glo), 48-72 h; Potency, µM (titrated, usually from 115 µM), without a hit: at the top dose activity change, negative = cytotoxicity, most hits filed as inhibitors; actives 6.6% (n = 94,000); further: nearly all actives have a fitted effect of over 60% in size
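Read-out: CellTiter-Glo ATP luminescence. Cells: HEK 293, 250 cells/well. Exposure: 48 or 72 hr, 37 degree Celsius.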
FLuc inh: Photinus pyralis luciferase inhibition | purified P. pyralis luciferase, luminescence, biochemical | actives 2.5% (n = 76,000) | Potency, µM (highest dose often 115 µM), most hits filed as inhibitors; further: nearly all actives have a fitted effect of over 65% in size
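Cell-free enzyme assay, 10nM P. pyralis luciferase, luciferin and ATP each at 10uM. Inhibition profiled over a 6-point titration, read as luminescence.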
Active calls of the source: *; i = inactive; ? = inconclusive; nt = not tested or not shown; [ ] = remark or other dose. Unless noted, the call rests on the fitted dose curve; in most records, active means well fitted curve in the direction sought with a large enough effect; inconclusive means small, poorly fitted or top-dose-only effect, or another doubt; inactive means no such curve, though single readings can be large; an effect the other way counts as inactive or inconclusive. On the % scale 0 is the no-effect control and ±100 the full control effect; potency means the concentration at half of the fitted maximal effect.

SMILES	NPR1 antag	3T3 cytotox	HEK293 tox	FLuc inh
CCNC(=O)[C@@H]1C[C@H](NC(=O)CCc2ccccc2)CN1Cc1cnc[nH]1	1%	i	3%	i
COc1ccc(C(=O)NCCn2ccn3nc(-c4cc(C)ccc4C)cc3c2=O)cc1OC	-19%	?	?	i
O=C(NCC1CCN(c2cc(-c3ccc(Cl)cc3)[nH]n2)CC1)c1ccc[nH]1	-22%	22µM*	?	i
O=C(COc1ccccc1)N1CCC(c2n[nH]c(=O)n2Cc2ccc(F)cc2)CC1	0%	28µM*	?	i
C=CCc1ccccc1OCCN(C)Cc1cc2ccc(F)cc2[nH]c1=O	?	35µM*	45µM*	i
CC(C)CNc1ccc2c(n1)C(C)(C(=O)NC1COC1)CN(Cc1ccccc1)C2 (centres undefined)	-11%[70.6 µM]	?	?	i
Cn1cc(-c2cn(C)c(=O)n3cc(COc4ccc(Cl)cc4)nc23)cn1	1%[70.6 µM]	?	71µM*	?
CN1CCN(C(=O)c2cc(-c3ccccc3F)nc3c2cnn3C)CC1	nt	-24%[138 µM]	-17%[172 µM]	nt
CN(Cc1cccnc1)c1nc2c(c(=O)[nH]1)CCN(Cc1ccccc1)CC2	3%	-29%	-25%	i
CC(C)=CCN1CCCC2(Cc3ccccc3CNC2=O)C1 (centres undefined)	nt	-11%[138 µM]	-13%[172 µM]	nt
CCc1cccc2c(C(CC(=O)NCCc3ccccc3)c3cccc4c3OCO4)c[nH]c12 (centres undefined)	-20%	18µM*	18µM*	?
COc1ccccc1-c1cc(C(=O)NCc2c(C)cc(C)[nH]c2=O)c2c(c1)ncn2C	5%[70.6 µM]	40µM*	?	i
CC(C)c1ccccc1NC(=O)Cn1ccn2nc3c(c2c1=O)CCCCC3	-3%	?	40µM*	i
Cc1ccc(-c2cc3c(=O)n(CCNC(=O)c4ccc5c(c4)OCO5)ccn3n2)c(C)c1	-2%	-1%	3%	?
CCC(=O)N1CCc2c(C(=O)NCc3cc(C)ccc3C)cccc21	3%	-11%	-29%	i
COc1ccc(-c2ccc(C(=O)N3CCN(C(=O)Nc4ccccc4)CC3)cc2)nn1	nt	-20%	-18%	nt
c1ccc(-c2cc3c(ccn3Cc3ccncc3)c(N3CCOCC3)n2)cc1	-8%[70.6 µM]	?	?	i
COC(=O)C1=C(C)N=C2SC=C(CC(=O)NC3CC3)N2C1c1cccc(OC)c1 (centres undefined)	-19%	-4%	?	i
Cc1cccc(CC(=O)N2CCC3(CC2)CCC(O)(CN(C)C)CC3)c1	1%	-23%	-27%	?
CN(C)CCCN(C)c1nccc(C2(c3ccccc3Cl)CCNCC2)n1	2%	?	?	i
Cc1ccc(-c2cc(N3CCCN(C(=O)c4cccnc4)CC3)n[nH]2)cc1C	-2%	0%	-18%	i
COc1cccc(CNC(=O)c2ccc3nnc(-c4cccc(C(F)(F)F)c4)n3c2)c1	nt	?	45µM*	nt
O=C(Nc1cccc(Cl)c1)c1cc(-c2ccc[nH]2)n[nH]1	?	-3%	-3%	1.6µM*
COc1ccc(CCNC(=O)c2cc3cn(C(C)C)cc3s2)cc1OC	-12%	-27%	-9%	i
S=C(Nc1cccc2ccccc12)N[C@H]1CO[C@H]2[C@@H]1OC[C@H]2OCc1ccccc1	?	?	63µM*	i
SMILES	NPR1 antag	3T3 cytotox	HEK293 tox	FLuc inh
CC(C)(C)c1ccc(-c2cc(C[C@H]3CNCC[C@H]3CC(=O)NC3CCCCC3)no2)cc1	-12%	20µM*	13µM*	i
O=C(c1ccc(F)c(F)c1)N1CCC(c2n[nH]c(=O)n2-c2ccccc2)CC1	0%	?	-6%	i
COCC(=O)NC1CN(c2ccnc3ccnn23)C1	nt	-22%[138 µM]	2%[172 µM]	nt
O=C(c1nc(-c2ccc(Cl)cc2)c2cnccn12)N1CCOCC1	20%[70.6 µM]	-25%[138 µM]	?	i
CCN1c2cc(C(=O)Nc3ccccc3C(=O)OC)ccc2C(=O)N2CCCCCC21 (centres undefined)	-2%	20µM*	?	i
O=C1NC2(CCN(C(=O)Cc3ccccc3)C2)OCc2ccccc21 (centres undefined)	14%[70.6 µM]	-29%[138 µM]	100µM*	i
COc1ccccc1-c1cc(C(=O)NCc2c(C)cc(C)[nH]c2=O)c2c(c1)N(C)CCO2	-11%[70.6 µM]	?	89µM*	i
Cc1cc(C)n(CCC(=O)N2CC(Oc3cccc(-c4nc(-c5ccccc5)no4)c3)C2)n1	?	40µM*	?	28µM*
c1ccc(CN2CCC(Oc3cnc4c(ccn4-c4cncnc4)c3)CC2)cc1	-4%[70.6 µM]	?	100µM*	i
Cc1nc(-c2cccc(Cl)c2)n(CC(=O)Nc2ccc(F)cc2)c(=O)c1CCO	-4%	?	40µM*	i
Cc1noc2c(NC3CCC(O)CC3)cc(-c3ccc(F)cc3)nc12 (centres undefined)	3%[70.6 µM]	22µM*	?	i
CC1(C(=O)NCCN2CCOCC2)CCCc2cnc(NCc3ccccc3)nc21 (centres undefined)	0%[70.6 µM]	?	-5%[172 µM]	i
COc1ccc(F)cc1-c1ccc(C(=O)O)cc1	nt	2%[138 µM]	i	nt
COCCCNC(=O)C1CCN(c2ccnc3ccnn23)CC1	nt	-27%[138 µM]	-16%[172 µM]	nt
O=C(c1ccc2ccccc2c1)N1C[C@@H]2C[C@H](C1)c1ccc(NS(=O)(=O)Cc3ccccc3)c(=O)n1C2	3%	79µM*	?	i
Cn1ncc2c(C(=O)NCc3ccc(Cl)cc3)cc(-c3ccsc3)nc21	nt	32µM*	35µM*	nt
CCNC(=O)Cc1ccc(N(Cc2cccc(F)c2)C(=O)c2ccco2)cc1	-3%	-17%	?	i
COc1ccc2[nH]c3c(c2c1)CCNC31CCN(C(=O)c2ccc(OC)nc2OC)CC1	3%	-28%	11µM*	i
O=C(COc1ccc(-c2nnc3n2CCCC3)cc1)Nc1ccccc1	-7%	-5%	-18%	i
COc1ccccc1-c1ccc2c(C(=O)NCc3ccc4c(c3)OCO4)nn(C)c2n1	nt	?	-29%	nt
COc1cccc(Nc2cccc(CN3CCC(C)(NC(C)=O)C3)c2)c1 (centres undefined)	-13%[70.6 µM]	?	?	50µM*
CC1(C(=O)NCc2ccncc2)CCc2cnc(NCc3ccccc3)nc21 (centres undefined)	5%[70.6 µM]	45µM*	-28%[172 µM]	i

Source: PubChem BioAssay (National Center for Advancing Translational Sciences (NCATS))
